According to publication PMC9911399, “Two distinct binding modes provide the RNA-binding protein RbFox with extraordinary sequence specificity”:
Substitutions are numbered along the chain they refer to; changes in the protein carry UniProt numbers. Whole data set: some 16,000 sequences, median “ka relative to ugcaugu” near 0.0091, cut for the highest 2% near 0.032. Only a selection was taken, and the highest values are over-represented in it overall.

T1: RBFOX1 RRM (Homo sapiens, UniProt Q9NWB1 109-208)
T1 sequence: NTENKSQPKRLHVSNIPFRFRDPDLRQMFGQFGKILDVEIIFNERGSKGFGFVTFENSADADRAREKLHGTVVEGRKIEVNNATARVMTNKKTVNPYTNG

B1: ACAACCU (DNA:RNA)
RNA: GGGAGACCGGAAUUCAGAUUGUCCACAACCUUUAAAUCCCGUCGUAGCCACCA
DNA 1: CAATCTGAATTCCGGTCTCCC
DNA 2: TGGTGGCTACGACGGGATT
B2: AGCGAAA (DNA:RNA)
RNA: B1 RNA with C26G, A27C, A28G, C29A, C30A, U31A
DNA 1: CAATCTGAATTCCGGTCTCCC
DNA 2: TGGTGGCTACGACGGGATT
B3: UUUUUGU (DNA:RNA)
RNA: B1 RNA with A25U, C26U, A27U, A28U, C29U, C30G
DNA 1: CAATCTGAATTCCGGTCTCCC
DNA 2: TGGTGGCTACGACGGGATT
B4: UCGUCCC (DNA:RNA)
RNA: B1 RNA with A25U, A27G, A28U, U31C
DNA 1: CAATCTGAATTCCGGTCTCCC
DNA 2: TGGTGGCTACGACGGGATT
B5: ACAGACA (DNA:RNA)
RNA: B1 RNA with A28G, C29A, U31A
DNA 1: CAATCTGAATTCCGGTCTCCC
DNA 2: TGGTGGCTACGACGGGATT
B6: UCACUAC (DNA:RNA)
RNA: B1 RNA with A25U, A28C, C29U, C30A, U31C
DNA 1: CAATCTGAATTCCGGTCTCCC
DNA 2: TGGTGGCTACGACGGGATT
B7: GGCAAAG (DNA:RNA)
RNA: B1 RNA with A25G, C26G, A27C, C29A, C30A, U31G
DNA 1: CAATCTGAATTCCGGTCTCCC
DNA 2: TGGTGGCTACGACGGGATT
B8: UGUCGUG (DNA:RNA)
RNA: GGGAGACCGGAAUUCAGAUUGUCCUGUCGUGUUAAAUCCCGUCGUAGCCACCA
DNA 1: CAATCTGAATTCCGGTCTCCC
DNA 2: TGGTGGCTACGACGGGATT
B9: UGGAGUG (DNA:RNA)
RNA: B8 RNA with U27G, C28A
DNA 1: CAATCTGAATTCCGGTCTCCC
DNA 2: TGGTGGCTACGACGGGATT
B10: UGGAUCU (DNA:RNA)
RNA: B1 RNA with A25U, C26G, A27G, C29U
DNA 1: CAATCTGAATTCCGGTCTCCC
DNA 2: TGGTGGCTACGACGGGATT
B11: UGGAUCG (DNA:RNA)
RNA: B8 RNA with U27G, C28A, G29U, U30C
DNA 1: CAATCTGAATTCCGGTCTCCC
DNA 2: TGGTGGCTACGACGGGATT
B12: UGUUGUC (DNA:RNA)
RNA: B8 RNA with C28U, G31C
DNA 1: CAATCTGAATTCCGGTCTCCC
DNA 2: TGGTGGCTACGACGGGATT
B13: UGGAAUG (DNA:RNA)
RNA: B8 RNA with U27G, C28A, G29A
DNA 1: CAATCTGAATTCCGGTCTCCC
DNA 2: TGGTGGCTACGACGGGATT
B14: UGUCGUC (DNA:RNA)
RNA: B8 RNA with G31C
DNA 1: CAATCTGAATTCCGGTCTCCC
DNA 2: TGGTGGCTACGACGGGATT
B15: UGGAUCC (DNA:RNA)
RNA: B1 RNA with A25U, C26G, A27G, C29U, U31C
DNA 1: CAATCTGAATTCCGGTCTCCC
DNA 2: TGGTGGCTACGACGGGATT
B16: UGUCUUG (DNA:RNA)
RNA: B8 RNA with G29U
DNA 1: CAATCTGAATTCCGGTCTCCC
DNA 2: TGGTGGCTACGACGGGATT
B17: UGGAGAG (DNA:RNA)
RNA: B8 RNA with U27G, C28A, U30A
DNA 1: CAATCTGAATTCCGGTCTCCC
DNA 2: TGGTGGCTACGACGGGATT
B18: UGGAGAU (DNA:RNA)
RNA: B8 RNA with U27G, C28A, U30A, G31U
DNA 1: CAATCTGAATTCCGGTCTCCC
DNA 2: TGGTGGCTACGACGGGATT
B19: UGGAGAA (DNA:RNA)
RNA: B8 RNA with U27G, C28A, U30A, G31A
DNA 1: CAATCTGAATTCCGGTCTCCC
DNA 2: TGGTGGCTACGACGGGATT

biological target: T1, RBFOX1 RRM; assay: EMSA; HiTS-Eq, 1 nM pool, 10 min; buffer printed only for the single-RNA assays: 10 mM Tris pH 7.5, 150 mM NaCl, 3.4 mM EDTA, 0.001% NP-40, 30 C; conditions: tags: His6 N-terminal (pET28a); label: 5' 32P
Summary of the method: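 These values rest on relative association constants, computed from read-count changes of each RNA species versus the control reaction and normalised to the cognate motif. Reads came from free RNA recovered by 8% native PAGE after purified RbFox RRM (wild type or mutant) at increasing concentrations was equilibrated for 10 min in 50 µL with 1 nM of a 5′-radiolabelled pool with 7 randomized nucleotides and DNA-annealed flanks.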

Binder	binding signal
B1	0.000511 KA relative to UGCAUGU
B2	0.0048 KA relative to UGCAUGU
B3	0.0281 KA relative to UGCAUGU
B4	0.00735 KA relative to UGCAUGU
B5	0.00018 KA relative to UGCAUGU
B6	0.000713 KA relative to UGCAUGU
B7	0.00447 KA relative to UGCAUGU
B8	0.0277 KA relative to UGCAUGU
B9	0.0323 KA relative to UGCAUGU
B10	0.0236 KA relative to UGCAUGU
B11	0.0333 KA relative to UGCAUGU
B12	0.0242 KA relative to UGCAUGU
B13	0.0953 KA relative to UGCAUGU
B14	0.0214 KA relative to UGCAUGU
B15	0.0229 KA relative to UGCAUGU
B16	0.0447 KA relative to UGCAUGU
B17	0.0249 KA relative to UGCAUGU
B18	0.0283 KA relative to UGCAUGU
B19	0.0194 KA relative to UGCAUGU
